Measured values from PubChem BioAssay (EPA / NIEHS).
The source made the active and inactive calls. Rule for the calls: active = hit-call score of the fitted dose curve at least 0.9, where 1 is the maximum; inactive = score below 0.9.

Read-out: Cytochrome P450 4A22 (Homo sapiens) (UniProt Q5TCH4)
Test: LTEA_HepaRG_CYP4A22: Life Technologies and Expression Analysis (LTEA) Assay for Cytochrome P450 4A22 (CYP4A22) using HepaRG (AID 2283495)
Settings: mRNA level, 48 h; actives raise or lower the signal
Summary of the method: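 Differentiated HepaRG cells in serum-free induction medium exposed 48 h in duplicate to eight half-log concentrations up to 100 uM in 0.5% DMSO. CYP4A22 mRNA quantified by TaqMan qRT-PCR, normalized to ACTB, GAPDH and POLR2A; bidirectional fit versus DMSO.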

Row | SMILES | outcome | AC50
1 | C#C[C@]1(O)CC[C@H]2[C@@H]3CCC4=CC(=O)CC[C@@H]4[C@H]3CC[C@@]21CC | inactive | –
2 | O=C(O)c1ccccc1 | inactive | –
3 | COC(=O)c1ccccc1C(=O)O | inactive | –
4 | CC(C)(C)[C@@H](O)[C@@H](Cc1ccc(Cl)cc1)n1cncn1 | – | 27.8 µM (active)
5 | c1ccc2[nH]c(-c3cscn3)nc2c1 | inactive | –
6 | N[C@@H](Cc1cc(I)c(Oc2ccc(O)c(I)c2)c(I)c1)C(=O)O | – | 0.00445 µM (active)
7 | CCOC(=O)c1ccc(O)cc1 | inactive | –
8 | O=C(Nc1ccc([N+](=O)[O-])cc1Cl)c1cc(Cl)ccc1O | – | 14.2 µM (active)
9 | COC(=O)c1ccc(I)cc1S(=O)(=O)NC(=O)Nc1nc(C)nc(OC)n1 | inactive | –
10 | CCCN(CCC)C(=O)SCC | inactive | –
11 | CCCCC(CC)COC(=O)c1ccccc1C(=O)O (centres undefined) | inactive | –
12 | C[C@]12C[C@H](O)[C@H]3[C@@H](CCC4=CC(=O)CC[C@@]43C)[C@@H]1CC[C@@H]2C(=O)CO | inactive | –
13 | S=C([S-])NCCNC(=S)[S-].[Mn+2] | – | 3.6 µM (active)
14 | O=C(O)C1(C(=O)Nc2ccc(Cl)cc2Cl)CC1 | – | 80.7 µM (active)
15 | C=CCOC(Cn1ccnc1)c1ccc(Cl)cc1Cl (centres undefined) | – | 18.6 µM (active)
16 | CCCOC(=O)NCCCN(C)C | inactive | –
17 | C#CCOC(=O)[C@@H](C)Oc1ccc(Oc2ncc(Cl)cc2F)cc1 | – | 13.2 µM (active)
18 | CC(=O)[C@H]1CC[C@H]2[C@@H]3CCC4=CC(=O)CC[C@]4(C)[C@H]3CC[C@]12C | – | 31.1 µM (active)
19 | CCN(CC)C(=O)c1cccc(C)c1 | inactive | –
20 | CCCCCOC(=O)COc1cc(N2C(=O)C3=C(CCCC3)C2=O)c(F)cc1Cl | inactive | –
21 | CCC(C)OC(=O)N1CCCCC1CCO (centres undefined) | inactive | –
22 | CCCCOCCOCCOCc1cc2c(cc1CCC)OCO2 | inactive | –
23 | CCOC(=O)COc1cc(-n2ncc(C(F)(F)F)c(C)c2=O)c(F)cc1Cl | inactive | –
24 | CCCN(CCC)c1c([N+](=O)[O-])cc(C(F)(F)F)c(N)c1[N+](=O)[O-] | – | 22 µM (active)
25 | CC1(C)C(C=C(Cl)Cl)C1C(=O)OCc1cccc(Oc2ccccc2)c1 (centres undefined) | inactive | –

Read-out: Cytochrome P450 7A1 (Homo sapiens) (UniProt P22680)
Test: LTEA_HepaRG_CYP7A1: Life Technologies and Expression Analysis (LTEA) Assay for Cytochrome P450 7A1 (CYP7A1) using HepaRG (AID 2283496)
Settings: mRNA level, 48 h; actives raise or lower the signal
Summary of the method: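 HepaRG cells plated 48 h, then switched to serum-free induction medium and exposed in duplicate for 48 h to 8-point half-log series from 100 uM in 0.5% DMSO. CYP7A1 mRNA by qRT-PCR (TaqMan), normalized to ACTB/GAPDH/POLR2A; bidirectional fit versus DMSO.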

Row | SMILES | AC50 | outcome
26 | C#C[C@]1(O)CC[C@H]2[C@@H]3CCC4=CC(=O)CC[C@@H]4[C@H]3CC[C@@]21CC | 0.056 µM (active) | –
27 | O=C(O)c1ccccc1 | – | inactive
28 | COC(=O)c1ccccc1C(=O)O | – | inactive
29 | CC(C)(C)[C@@H](O)[C@@H](Cc1ccc(Cl)cc1)n1cncn1 | – | inactive
30 | c1ccc2[nH]c(-c3cscn3)nc2c1 | – | inactive
31 | N[C@@H](Cc1cc(I)c(Oc2ccc(O)c(I)c2)c(I)c1)C(=O)O | 40 µM (active) | –
32 | CCOC(=O)c1ccc(O)cc1 | – | inactive
33 | O=C(Nc1ccc([N+](=O)[O-])cc1Cl)c1cc(Cl)ccc1O | 13.6 µM (active) | –
34 | CCCN(CCC)C(=O)SCC | – | inactive
35 | CCCCC(CC)COC(=O)c1ccccc1C(=O)O (centres undefined) | 50.8 µM (active) | –
36 | C[C@]12C[C@H](O)[C@H]3[C@@H](CCC4=CC(=O)CC[C@@]43C)[C@@H]1CC[C@@H]2C(=O)CO | – | inactive
37 | S=C([S-])NCCNC(=S)[S-].[Mn+2] | 4.73 µM (active) | –
38 | O=C(O)C1(C(=O)Nc2ccc(Cl)cc2Cl)CC1 | 77.8 µM (active) | –
39 | C=CCOC(Cn1ccnc1)c1ccc(Cl)cc1Cl (centres undefined) | 35.3 µM (active) | –
40 | CCCOC(=O)NCCCN(C)C | – | inactive
41 | C#CCOC(=O)[C@@H](C)Oc1ccc(Oc2ncc(Cl)cc2F)cc1 | – | inactive
42 | CC(=O)[C@H]1CC[C@H]2[C@@H]3CCC4=CC(=O)CC[C@]4(C)[C@H]3CC[C@]12C | 26.8 µM (active) | –
43 | CCN(CC)C(=O)c1cccc(C)c1 | – | inactive
44 | CCCCCOC(=O)COc1cc(N2C(=O)C3=C(CCCC3)C2=O)c(F)cc1Cl | – | inactive
45 | CCC(C)OC(=O)N1CCCCC1CCO (centres undefined) | – | inactive
46 | CCCCOCCOCCOCc1cc2c(cc1CCC)OCO2 | – | inactive
47 | CCOC(=O)COc1cc(-n2ncc(C(F)(F)F)c(C)c2=O)c(F)cc1Cl | – | inactive
48 | CCCN(CCC)c1c([N+](=O)[O-])cc(C(F)(F)F)c(N)c1[N+](=O)[O-] | 36.6 µM (active) | –
49 | CC1(C)C(C=C(Cl)Cl)C1C(=O)OCc1cccc(Oc2ccccc2)c1 (centres undefined) | – | inactive
